Source: PubChem BioAssay

tested on: Inhibin beta A chain (activin A); assay: small molecules binding activin A – biochemical, small-molecule microarray, 635 nm fluorescence scan, primary screen (AID 1107); conditions: INHBA, higher = more signal;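 also: mouse activin A protein probed at 4.33 µg/mL on printed slides; score merges bound-protein fluorescence near 667 nm with spot signal-to-noise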

| Structure (SMILES) | composite z-score |
| --- | --- |
| COC(=O)[C@H]1N=C(c2ccc(OCCCO)cc2)O[C@H]1c1ccccc1CN=[N+]=[N-] | 0.635 |
| C[N+](C)(C)CCCCNC(=O)[C@H]1C[C@H]2C(=O)NCC(=O)N2[C@H]1c1ccc(O)cc1 | 0.952 |
| CN(C)CCCCCCNC(=O)[C@@H]1C[C@@H]2C(=O)NCC(=O)N2[C@@H]1c1ccc(O)cc1 | 0.678 |
| COc1ccc(C#Cc2ccc3c(c2)[C@]2(C(=O)N3)[C@H](c3ccc(OCCO)cc3)N3[C@H](c4ccccc4)[C@H](c4ccccc4)OC(=O)[C@H]3[C@@H]2C(=O)N2CCN(c3ncccn3)CC2)cc1 | 0.433 |
| [N-]=[N+]=NCc1ccccc1[C@H]1OC(c2ccc(OCCCO)cc2)=N[C@@]1(Cc1ccccc1)C(N)=O | 0.669 |
| C#CCOC(=O)N[C@H](C=CCCCC)c1ccccc1 | 0.983 |
| COc1cccc(C[C@H]2C[C@@H](CO[Si](C(C)C)(C(C)C)C(C)C)N3C(=O)[C@]4(C(C)=O)O[C@]23[C@H]2C(=O)N(C)C(=O)[C@H]24)c1 | -0.254 |
| C=C(COC)/C(=C/C[C@@H](OC(=O)c1ccncc1)c1cccc(OCCO)c1)c1cc(C(=O)OC)ccc1OC | 0.997 |
| C[N+](C)(C)CCCC[C@@H]1NC(=O)[C@@H]2C[C@H](C(=O)NCCCCCNC(=O)CS)[C@H](c3cccc(OCCO)c3)N2C1=O | -0.003 |
| CCCCCCCCCCC(O)C1C=CC2C(=O)NC(=O)C2N1Nc1ccccn1 (stereo unspecified) | 0.997 |
| CCOC(=O)C[C@H]1[C@H](OC(=O)c2ccc(C(=O)c3ccccc3)cc2)[C@@H](NC(=O)C2CCCCC2)c2cc(OCCCO)ccc2N1C(=O)Cc1ccc(OC)cc1 | 0.666 |
